Assay results: ChEMBL document CHEMBL2218924, “A broad activity screen in support of a chemogenomic map for kinase signalling research and drug discovery” (Biochem J, 2013)

What was measured:
[1] = molecular target: T1, Ephrin type-A receptor 3 (Homo sapiens) (UniProt P29320); details: at 10 µM
T1 sequence (whole entry): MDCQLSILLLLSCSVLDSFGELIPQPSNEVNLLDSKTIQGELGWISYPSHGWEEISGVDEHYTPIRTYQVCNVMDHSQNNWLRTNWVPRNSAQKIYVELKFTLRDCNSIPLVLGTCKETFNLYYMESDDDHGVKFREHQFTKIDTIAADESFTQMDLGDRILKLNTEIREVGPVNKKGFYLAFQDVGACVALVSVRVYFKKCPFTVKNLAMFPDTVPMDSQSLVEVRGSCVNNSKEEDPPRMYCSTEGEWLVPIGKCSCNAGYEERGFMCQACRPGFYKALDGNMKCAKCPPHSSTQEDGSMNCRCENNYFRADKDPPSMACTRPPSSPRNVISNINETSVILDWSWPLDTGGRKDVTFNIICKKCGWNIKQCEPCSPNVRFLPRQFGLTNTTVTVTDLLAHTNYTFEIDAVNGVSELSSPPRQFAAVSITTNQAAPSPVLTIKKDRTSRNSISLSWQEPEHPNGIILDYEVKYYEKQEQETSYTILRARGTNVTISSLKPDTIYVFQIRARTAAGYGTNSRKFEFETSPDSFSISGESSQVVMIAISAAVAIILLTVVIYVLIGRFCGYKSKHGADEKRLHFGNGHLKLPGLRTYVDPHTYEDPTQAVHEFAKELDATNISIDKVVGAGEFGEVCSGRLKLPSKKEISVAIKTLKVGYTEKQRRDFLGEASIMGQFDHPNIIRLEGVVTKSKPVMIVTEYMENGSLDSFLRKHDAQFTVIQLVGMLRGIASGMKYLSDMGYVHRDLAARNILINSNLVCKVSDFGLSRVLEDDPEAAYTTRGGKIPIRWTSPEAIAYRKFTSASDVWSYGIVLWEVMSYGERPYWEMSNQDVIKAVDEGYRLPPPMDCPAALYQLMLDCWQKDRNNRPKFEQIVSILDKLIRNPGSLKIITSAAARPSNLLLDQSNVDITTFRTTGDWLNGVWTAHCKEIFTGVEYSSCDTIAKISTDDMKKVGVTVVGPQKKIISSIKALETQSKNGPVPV

[2] = molecular target: Ephrin type-A receptor 4 (Homo sapiens) (UniProt P54764); details: at 1 µM
[3] = molecular target: Ephrin type-A receptor 4 (Homo sapiens) (UniProt P54764); details: at 10 µM
[4] = molecular target: Ephrin type-A receptor 5 (Homo sapiens) (UniProt P54756); details: at 1 µM
[5] = molecular target: Ephrin type-A receptor 5 (Homo sapiens) (UniProt P54756); details: at 10 µM
[6] = molecular target: Ephrin type-A receptor 7 (Homo sapiens) (UniProt Q15375); details: at 1 µM
[7] = molecular target: Ephrin type-A receptor 7 (Homo sapiens) (UniProt Q15375); details: at 10 µM
[8] = molecular target: T2, Ephrin type-A receptor 8 (Homo sapiens) (UniProt P29322); details: at 1 µM
T2 sequence (whole entry): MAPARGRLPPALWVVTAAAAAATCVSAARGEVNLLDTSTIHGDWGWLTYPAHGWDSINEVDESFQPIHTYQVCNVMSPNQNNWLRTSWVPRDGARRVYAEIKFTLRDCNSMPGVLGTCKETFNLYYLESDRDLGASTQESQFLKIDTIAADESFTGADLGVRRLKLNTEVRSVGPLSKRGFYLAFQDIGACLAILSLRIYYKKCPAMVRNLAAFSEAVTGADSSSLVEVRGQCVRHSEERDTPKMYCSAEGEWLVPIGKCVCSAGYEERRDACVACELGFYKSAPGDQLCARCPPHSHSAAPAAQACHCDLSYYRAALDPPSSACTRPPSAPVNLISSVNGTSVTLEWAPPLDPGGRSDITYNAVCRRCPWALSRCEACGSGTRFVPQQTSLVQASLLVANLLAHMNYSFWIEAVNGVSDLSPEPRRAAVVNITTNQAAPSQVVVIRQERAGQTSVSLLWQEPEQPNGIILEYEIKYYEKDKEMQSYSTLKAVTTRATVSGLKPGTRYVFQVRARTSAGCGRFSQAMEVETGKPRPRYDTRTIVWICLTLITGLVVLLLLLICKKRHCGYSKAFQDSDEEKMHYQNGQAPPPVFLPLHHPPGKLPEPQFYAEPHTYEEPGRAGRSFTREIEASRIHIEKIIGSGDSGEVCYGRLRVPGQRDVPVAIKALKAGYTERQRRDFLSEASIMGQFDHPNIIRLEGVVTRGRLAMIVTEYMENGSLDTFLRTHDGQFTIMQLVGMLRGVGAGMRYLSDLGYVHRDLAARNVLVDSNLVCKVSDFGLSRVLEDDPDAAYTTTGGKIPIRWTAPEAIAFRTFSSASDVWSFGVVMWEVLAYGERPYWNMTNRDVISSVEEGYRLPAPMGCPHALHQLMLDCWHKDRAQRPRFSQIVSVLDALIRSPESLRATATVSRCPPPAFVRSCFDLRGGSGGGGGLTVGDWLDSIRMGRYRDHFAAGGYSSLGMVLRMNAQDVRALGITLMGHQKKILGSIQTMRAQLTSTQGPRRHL

[9] = molecular target: T2, Ephrin type-A receptor 8 (Homo sapiens); details: at 10 µM
[10] = molecular target: T3, Ephrin type-B receptor 1 (Homo sapiens) (UniProt P54762); details: at 1 µM
T3 sequence (whole entry): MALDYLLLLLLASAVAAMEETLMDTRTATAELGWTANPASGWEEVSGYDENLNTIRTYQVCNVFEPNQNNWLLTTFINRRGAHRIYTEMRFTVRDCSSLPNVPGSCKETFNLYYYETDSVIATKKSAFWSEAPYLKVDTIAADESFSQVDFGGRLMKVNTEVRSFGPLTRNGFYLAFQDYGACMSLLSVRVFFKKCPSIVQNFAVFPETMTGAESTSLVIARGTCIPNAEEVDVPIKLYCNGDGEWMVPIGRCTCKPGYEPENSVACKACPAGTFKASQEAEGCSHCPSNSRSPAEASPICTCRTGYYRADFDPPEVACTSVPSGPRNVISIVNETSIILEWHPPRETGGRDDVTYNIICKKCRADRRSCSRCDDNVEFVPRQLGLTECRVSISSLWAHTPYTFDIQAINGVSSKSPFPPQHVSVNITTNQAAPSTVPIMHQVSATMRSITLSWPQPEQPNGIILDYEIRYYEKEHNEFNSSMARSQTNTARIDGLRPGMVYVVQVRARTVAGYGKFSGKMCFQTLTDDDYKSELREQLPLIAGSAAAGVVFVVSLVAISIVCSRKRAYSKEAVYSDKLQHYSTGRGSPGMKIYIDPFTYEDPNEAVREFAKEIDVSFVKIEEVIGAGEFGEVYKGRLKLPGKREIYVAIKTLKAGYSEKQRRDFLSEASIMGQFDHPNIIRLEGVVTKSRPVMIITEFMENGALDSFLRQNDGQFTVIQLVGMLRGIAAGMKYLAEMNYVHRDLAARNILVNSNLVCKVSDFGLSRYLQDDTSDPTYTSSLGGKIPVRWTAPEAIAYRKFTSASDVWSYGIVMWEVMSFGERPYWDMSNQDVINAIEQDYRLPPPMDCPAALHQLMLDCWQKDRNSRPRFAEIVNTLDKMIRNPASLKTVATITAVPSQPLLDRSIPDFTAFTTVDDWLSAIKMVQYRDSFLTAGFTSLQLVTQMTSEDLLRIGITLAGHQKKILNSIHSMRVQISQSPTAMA

Sequence of Ephrin type-A receptor 5 (Homo sapiens) (P54756 whole entry): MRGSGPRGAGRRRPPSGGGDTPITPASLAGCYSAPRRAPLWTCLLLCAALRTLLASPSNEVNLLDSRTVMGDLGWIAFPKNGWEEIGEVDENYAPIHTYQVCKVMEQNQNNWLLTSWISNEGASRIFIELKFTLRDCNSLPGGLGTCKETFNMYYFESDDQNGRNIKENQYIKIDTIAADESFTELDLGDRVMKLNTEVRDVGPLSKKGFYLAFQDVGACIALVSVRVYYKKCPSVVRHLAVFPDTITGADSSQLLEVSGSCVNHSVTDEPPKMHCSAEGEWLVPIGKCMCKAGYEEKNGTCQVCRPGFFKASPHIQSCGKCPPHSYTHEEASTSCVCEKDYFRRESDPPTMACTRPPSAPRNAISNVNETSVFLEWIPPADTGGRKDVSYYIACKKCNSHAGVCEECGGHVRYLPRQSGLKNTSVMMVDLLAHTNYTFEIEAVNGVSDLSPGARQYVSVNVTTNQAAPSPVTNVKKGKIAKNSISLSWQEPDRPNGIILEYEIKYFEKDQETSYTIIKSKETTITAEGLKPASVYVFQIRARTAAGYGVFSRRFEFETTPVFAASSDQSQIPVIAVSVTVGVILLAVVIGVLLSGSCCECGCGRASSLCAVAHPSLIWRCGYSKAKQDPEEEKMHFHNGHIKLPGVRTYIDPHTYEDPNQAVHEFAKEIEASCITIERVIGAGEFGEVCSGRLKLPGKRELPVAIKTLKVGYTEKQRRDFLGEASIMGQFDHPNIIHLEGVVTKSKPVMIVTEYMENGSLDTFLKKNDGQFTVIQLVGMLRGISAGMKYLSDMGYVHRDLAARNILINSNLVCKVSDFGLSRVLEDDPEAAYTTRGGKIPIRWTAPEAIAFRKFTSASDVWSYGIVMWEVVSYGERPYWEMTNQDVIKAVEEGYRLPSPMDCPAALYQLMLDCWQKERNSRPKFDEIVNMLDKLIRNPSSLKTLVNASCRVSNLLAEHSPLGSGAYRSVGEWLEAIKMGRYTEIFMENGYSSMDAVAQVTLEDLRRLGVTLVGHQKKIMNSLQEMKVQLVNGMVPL
Sequence of Ephrin type-A receptor 4 (Homo sapiens) (P54764 whole entry): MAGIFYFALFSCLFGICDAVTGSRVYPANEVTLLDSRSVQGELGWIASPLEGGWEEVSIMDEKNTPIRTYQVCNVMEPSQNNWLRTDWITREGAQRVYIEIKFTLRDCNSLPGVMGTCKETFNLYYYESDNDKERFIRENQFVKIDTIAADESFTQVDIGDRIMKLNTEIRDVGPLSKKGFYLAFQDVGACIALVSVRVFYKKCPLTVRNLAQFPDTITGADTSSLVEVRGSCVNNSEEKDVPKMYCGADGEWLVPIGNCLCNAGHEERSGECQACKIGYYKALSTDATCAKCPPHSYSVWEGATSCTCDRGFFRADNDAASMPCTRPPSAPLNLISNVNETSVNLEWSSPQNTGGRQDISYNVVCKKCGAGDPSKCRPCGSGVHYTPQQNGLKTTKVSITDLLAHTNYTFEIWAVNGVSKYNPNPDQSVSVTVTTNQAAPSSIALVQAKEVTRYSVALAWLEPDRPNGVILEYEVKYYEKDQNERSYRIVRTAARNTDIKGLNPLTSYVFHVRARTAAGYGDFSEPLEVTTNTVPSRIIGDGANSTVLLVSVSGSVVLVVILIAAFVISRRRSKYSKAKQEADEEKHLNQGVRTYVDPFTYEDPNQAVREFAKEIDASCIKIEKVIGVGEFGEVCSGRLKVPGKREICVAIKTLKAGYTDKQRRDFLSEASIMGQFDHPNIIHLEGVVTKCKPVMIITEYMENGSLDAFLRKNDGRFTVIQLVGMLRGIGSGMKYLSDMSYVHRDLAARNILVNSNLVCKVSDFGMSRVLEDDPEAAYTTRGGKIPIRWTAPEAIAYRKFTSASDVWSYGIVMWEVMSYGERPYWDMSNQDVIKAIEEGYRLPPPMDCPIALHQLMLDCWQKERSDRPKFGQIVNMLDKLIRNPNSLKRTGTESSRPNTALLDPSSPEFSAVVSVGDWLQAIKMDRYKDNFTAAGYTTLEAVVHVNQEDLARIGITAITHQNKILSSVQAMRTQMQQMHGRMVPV
Sequence of Ephrin type-A receptor 7 (Homo sapiens) (Q15375 28-998 limits assumed): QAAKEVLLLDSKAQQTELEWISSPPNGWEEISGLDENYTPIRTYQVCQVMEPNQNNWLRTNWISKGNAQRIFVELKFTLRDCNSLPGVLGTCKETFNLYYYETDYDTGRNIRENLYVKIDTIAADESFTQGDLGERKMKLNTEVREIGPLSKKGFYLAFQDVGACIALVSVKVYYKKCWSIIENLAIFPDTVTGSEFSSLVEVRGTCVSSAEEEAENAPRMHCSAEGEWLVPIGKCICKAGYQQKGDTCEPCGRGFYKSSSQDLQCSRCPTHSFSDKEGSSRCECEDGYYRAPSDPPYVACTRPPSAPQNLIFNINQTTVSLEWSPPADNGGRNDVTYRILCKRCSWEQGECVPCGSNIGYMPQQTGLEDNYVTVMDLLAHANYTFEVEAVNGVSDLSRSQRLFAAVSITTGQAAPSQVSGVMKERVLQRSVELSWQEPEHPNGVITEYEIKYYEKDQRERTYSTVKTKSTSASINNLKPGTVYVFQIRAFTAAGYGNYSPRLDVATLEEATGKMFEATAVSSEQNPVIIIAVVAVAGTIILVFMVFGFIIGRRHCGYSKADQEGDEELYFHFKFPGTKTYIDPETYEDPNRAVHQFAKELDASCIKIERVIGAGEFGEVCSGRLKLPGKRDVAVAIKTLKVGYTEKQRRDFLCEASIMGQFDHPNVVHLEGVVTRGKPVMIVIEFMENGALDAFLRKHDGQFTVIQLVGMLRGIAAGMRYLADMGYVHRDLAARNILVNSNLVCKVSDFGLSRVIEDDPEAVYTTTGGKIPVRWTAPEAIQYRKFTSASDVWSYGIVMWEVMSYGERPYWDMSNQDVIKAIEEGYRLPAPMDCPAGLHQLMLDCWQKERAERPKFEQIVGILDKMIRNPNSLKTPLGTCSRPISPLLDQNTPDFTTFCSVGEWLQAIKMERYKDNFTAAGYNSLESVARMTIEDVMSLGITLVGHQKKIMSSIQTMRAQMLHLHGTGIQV

Structure (SMILES): O=C1c2ccccc2-[n+]2ccc3c([nH]c4ccccc43)c21
- residual activity [1]: 81%
- residual activity [2]: 103%
- residual activity [3]: 104%
- residual activity [4]: 116%
- residual activity [5]: 102%
- residual activity [6]: 85%
- residual activity [7]: 79%
- residual activity [8]: 89%
- residual activity [9]: 85%
- residual activity [10]: 85%
